# Compound activity: PubChem, The Scripps Research Institute Molecular Screening Center
# Rows were chosen to be rich in hits. Some 3.4% of all compounds tested hit in one or more screens of this group.
# PLC-beta3 inh: human PLC-beta3 inhibitors, primary screen, biochemical, fluorescence; 1-phosphatidylinositol 4,5-bisphosphate phosphodiesterase beta-3 (Homo sapiens), Q01970; actives 0.18% (n = 370,000); Purified PLC-beta3, fluorogenic substrate; inhibition, % at 12.2 µM; AID 720704, 2013; in the data active means inhibition above about 11%;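 further: 0% = median of compound wells on plate and 100% = full blocker control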
# HGIII-sPLA2 inh: human group III sPLA2 inhibitors, primary screen, biochemical, QFRET, BODIPY PC-A2 liposome substrate; Group 3 secretory phospholipase A2 (Homo sapiens), Q9NZ20; QFRET BODIPY PC-A2 liposome hydrolysis, fluorescence; actives 0.56% (n = 370,000); inhibition, % at 12.2 µM;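 active means inhibition above mean plus 3 SD of compounds lying within the high and low control bounds, cut at about 19% in these data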;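 further: 0% = median of test compound wells and 100% = no enzyme DMSO wells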
# proKLK7 act: proKLK7 zymogen activators, primary screen, biochemical, fluorescence intensity; AID 652039, 2013; activation, % at 7 µM; actives 0.9% (n = 370,000); purified proKLK7, EDANS-DABCYL substrate fluorescence; 100% is mature enzyme control, 0% vehicle;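 active means activation above the mean of all tested compounds plus 3 SD, computed per campaign excluding outliers beyond control limits, cut at about 13% in these data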
# ADAM17 inh: ADAM17 inhibitors, primary screen, biochemical, QFRET; Disintegrin and metalloproteinase domain-containing protein 17 (Homo sapiens), P78536; recombinant ADAM17, EDANS/DABCYL FRET peptide cleavage; inhibition, % at 6.95 µM; actives 0.83% (n = 370,000); AID 720648, 2013;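 active means inhibition above the mean of compounds lying between control limits plus 3 SD, set per campaign, cut at about 8.5% in these data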;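 further: 0% = DMSO-only wells as the low control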
# PLCg1 inh: PLC-gamma1 enzyme inhibitors, primary screen, biochemical, fluorescence, purified enzyme; 1-phosphatidylinositol 4,5-bisphosphate phosphodiesterase gamma-1 (Homo sapiens), P19174; fluorogenic substrate; inhibition, % at 12.2 µM; actives 0.84% (n = 370,000); in the data active means inhibition above about 9.5%
# ADAM10 inh: human ADAM10 inhibitors, primary screen, biochemical, QFRET, HTS | Disintegrin and metalloproteinase domain-containing protein 10 (Homo sapiens), O14672 | recombinant ADAM10, EDANS/DABCYL FRET peptide cleavage, 3 h | inhibition, % at 7 µM | actives 0.62% (n = 370,000) | AID 720582, 2013;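 active means inhibition above a per-campaign cutoff equal to the mean of compounds falling between control-based bounds plus 3 SD, cut at about 20% in these data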;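 further: 0% = DMSO wells while the 100% control is not disclosed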
# Target sequence (O14672 214-748 limits assumed): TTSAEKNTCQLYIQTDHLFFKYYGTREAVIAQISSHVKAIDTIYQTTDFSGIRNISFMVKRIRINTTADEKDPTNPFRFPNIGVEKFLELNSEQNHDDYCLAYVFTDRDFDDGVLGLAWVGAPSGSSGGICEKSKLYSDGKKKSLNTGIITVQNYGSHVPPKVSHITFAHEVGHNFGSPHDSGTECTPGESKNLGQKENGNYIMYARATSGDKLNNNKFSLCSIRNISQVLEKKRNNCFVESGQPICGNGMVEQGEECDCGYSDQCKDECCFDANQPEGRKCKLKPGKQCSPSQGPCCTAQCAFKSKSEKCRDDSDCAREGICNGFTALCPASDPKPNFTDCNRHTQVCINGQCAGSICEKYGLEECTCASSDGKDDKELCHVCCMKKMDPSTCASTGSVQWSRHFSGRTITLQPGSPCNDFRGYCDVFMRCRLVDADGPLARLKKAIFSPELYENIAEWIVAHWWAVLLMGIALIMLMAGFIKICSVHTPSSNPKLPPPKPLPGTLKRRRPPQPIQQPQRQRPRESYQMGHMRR
# ADAM10 confirm: human ADAM10 inhibitors, confirmation, biochemical, QFRET, triplicate; shares compounds with ADAM10 inh; ADAM10 QFRET peptide cleavage, EDANS fluorescence; inhibition, % at 6.95 µM; actives 1% (n = 2,100); AID 743208, 2013;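 active means inhibition above about 20% chosen separately for each screening run, limit read from the data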;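 further: 0% = DMSO wells and 100% = marimastat wells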
# ADAM17 ctr: ADAM17 inhibitors, counter-screen for ADAM10 exosite inhibitor project, biochemical, QFRET, high throughput; shares compounds with ADAM10 inh; ADAM17 QFRET peptide cleavage, EDANS fluorescence; inhibition, % at 6.95 µM; actives 0.5% (n = 2,100); AID 743214, 2013;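 active means mean triplicate inhibition above the solvent-only control wells' mean plus 3 SD, cut at about 12% in these data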;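 further: 0% = DMSO wells and 100% = marimastat wells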
# Numbers without * were called inactive; i = inactive; / = no result shown.
SMILES,PLC-beta3 inh,HGIII-sPLA2 inh,proKLK7 act,ADAM17 inh,PLCg1 inh,ADAM10 inh,ADAM10 confirm,ADAM17 ctr
COc1cccc(C(O)c2nc(-c3ccccc3C)cs2)c1 (stereo unspecified),9,-12,-1,8,4,20*,1,0
CNS(=O)(=O)c1ccc(N=Cc2c(C)[nH]n(-c3ccc(C)cc3C)c2=O)cc1,-4,9,0,-3,-4,3,/,/
NC(=O)C(c1ccc(Cl)cc1)c1ccc(Sc2ccc(Cl)cc2)nn1 (stereo unspecified),-1,-22,0,4,1,23*,4,1
CCCCC[C@H](O)/C=C/[C@@H]1[C@H]2C/C(=C/CCCC(=O)O)O[C@H]2C[C@H]1O,5,4,0,-1,1,1,/,/
CCCCCCCNC(=O)C1(CC2CC(c3ccc(Cl)cc3)=NO2)CCNCC1 (stereo unspecified),2,-1,0,-3,4,-4,/,/
N#Cc1nc(COc2ccccc2F)oc1NCCc1ccccc1,-1,-24,0,5,1,22*,5,0
Cc1cc(Br)c2c(c1)/C(=C/C(=O)c1cccs1)C(=O)N2,3,5,0,1,2,20*,1,0
O=C(CN1CCCCC1)NCC1(c2ccccc2)CCCC1,-1,-1,0,-4,0,1,/,/
N#Cc1c(=O)c2nc(NCCCO)ncc2n2c(=O)c3ccccc3[nH]c12,i,-3,-6,0,-404,-5,/,/
Cc1ccccc1NC(=O)NNC(=O)c1ccc2ccccc2c1,-11,1,0,-2,-4,-3,/,/
CCN(CC)c1ncnc2c1ncn2[C@H]1CN(Cc2ccncc2)C[C@@H](CO)O1,2,2,-1,0,-1,-1,/,/
C[C@H]1CCCCO[C@H](CN(C)C(=O)Nc2ccc(F)cc2)[C@@H](C)CN([C@@H](C)CO)C(=O)c2cc(NC(=O)Nc3ccc4c(c3)OCO4)ccc2O1,1,-31,0,8,2,23*,10,3
COC(=O)C1=C(C)Nc2nnnn2C1c1cccnc1 (stereo unspecified),2,1,0,-3,-1,4,/,/
C[C@H]1[C@@H](O)CC[C@@]23CCCN2C(=O)CCC[C@@H]13,1,-1,/,-3,-1,-6,/,/
N#CCCCc1cn(-c2ccc(-c3noc4c3C(=O)N(CC(=O)N3CCOCC3)CC4)cc2)nn1,3,5,0,2,8,0,/,/
CCC(Oc1ccccc1)C(=O)Nc1cc(C)on1 (stereo unspecified),0,-6,0,-2,1,-6,/,/
COc1ccc(N(CC(O)Cn2cnc3ccccc32)S(=O)(=O)c2ccc(C)cc2)cc1 (stereo unspecified),3,-58,0,8,6,22*,2,0
C=C[C@@H]1c2ccccc2N(S(=O)(=O)c2ccc(C)cc2)[C@H](c2ccc(OC(C)=O)cc2)C1(C#N)C#N,-4,-2,0,6,0,23*,3,2
Cc1cccc(C(=O)Nc2nc3ncccn3c2-c2ccccc2)c1,-305,3,8,-67,-229,-227,/,/
CC(NC(=O)c1cc2c(=O)n3ccccc3nc2n(CC2CCCO2)c1=N)c1ccccc1 (stereo unspecified),i,7,12,i,-428,i,/,/
CCc1nc(SCC(=O)N2CCCCCC2)c2c(=O)n(C)c(=O)n(C)c2n1,-1,-2,0,0,1,-12,/,/
COc1ccc(Cl)cc1NC(=O)C(C)OC(=O)c1ccc(NS(=O)(=O)c2ccc3[nH]c(=O)[nH]c3c2)cc1 (stereo unspecified),2,-45,1,7,0,22*,5,1
COc1ccc(C)c2sc(N(CCCN(C)C)C(=O)c3ccc(S(=O)(=O)N4CCc5ccccc5C4)cc3)nc12,2,-10,-2,-9,0,31*,21*,11
COc1ccc(-c2nn(-c3ccccc3)cc2C(=O)Nc2cccc(S(=O)(=O)NC3=NCCC3)c2)cc1,-4,-36,0,2,6,24*,7,1
COC[C@@H]1CCCN1c1ccc2c(c1)O[C@H](COCc1ccccc1)CN([C@@H](C)c1ccccc1)S2(=O)=O,1,3,-1,-3,3,-15,/,/
SMILES,PLC-beta3 inh,HGIII-sPLA2 inh,proKLK7 act,ADAM17 inh,PLCg1 inh,ADAM10 inh,ADAM10 confirm,ADAM17 ctr
Nc1c(C(=O)N2CCN(c3ccccc3)CC2)nnn1Cc1ccc(Cl)cc1,4,2,1,-6,1,-2,/,/
Nc1nc2c(-c3ccc([N+](=O)[O-])cc3)nnn2c2ccccc12,-4,3,-1,-3,-6,-2,/,/
S=C(SCc1cc(Cl)cc2c1OCOC2)N1CCSCC1,-2,3,0,-5,0,-2,/,/
Cc1ccc(C2C=C(c3ccccc3)Nc3ncnn32)cc1 (stereo unspecified),i,0,9,-73,i,-245,/,/
O=S(=O)(Nc1cc(C(F)(F)F)ccc1N1CCOCC1)c1ccc2ccccc2c1,1,-20,0,8,-2,24*,6,3
C/C=C(\C)C(=O)N1CC2(CC(c3cccc(NC(=O)COc4ccc(Cl)cc4)c3)=NO2)C[C@@H]1C(N)=O (stereo partly specified),0,-13,1,-3,0,85*,1,1
C=CCOc1ccc(/C=C/C(=O)OCc2csc(CC(=O)Nc3ccccc3C)n2)cc1,-2,-29,0,0,2,-8,/,/
CCOc1ccc(NC(=O)c2ccc(CN3CCc4ccccc4C3)cc2)cc1,2,9,0,8,6,20*,11,5
O=C(COC(=O)c1c2c(nc3ccccc13)CCCC2)Nc1ccc2c(c1)OCO2,0,-9,-1,8,6,24*,3,1
CCCCNC(=S)NNC(=O)CCn1cc(C)cn1,-1,12,0,-3,2,1,/,/
Cc1ccc(C)c(S(=O)(=O)Nc2ccc(C(=O)N3CCC3)cc2)c1,1,1,0,-1,-1,-2,/,/
